The values that follow come from PubChem BioAssay AID488 (PCMD, 2006).

Molecules are shown by their SMILES. About 40 (0.06%) of roughly 62,000 compounds were called active. The entries come from a sample that favours actives as a whole. A number with no mark means an inactive call. No stated cut-off is given here; in the data, active means inhibition above about 22% (passing the limit was not always enough); inconclusive means no clear call, values can overlap the other calls.

The assay has as its target Cathepsin B (Homo sapiens) (UniProt P07858). The assay can be described thus: human cathepsin B blockade, pooled library – biochemical, compound mixtures, AMC fluorescence, primary screen (AID 488).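 Further: 0% = enzyme without compound and 100% = no enzyme blank.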 Particulars: Purified cathepsin B, AMC dipeptide fluorescence, hits give high values,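 ten-compound pools at 5 µM per compound and 50 µM total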.
Turning to `c1ccc2c(c1)OCC(c1nn3cnnc3s1)O2` (stereo unspecified), the inhibition is -2.62%.
`O=C(/C=N/O)Nc1ccccc1`: the inhibition was 3.15%.
On to `COc1ccc(-c2ccnc(SCC(=O)N3CCOCC3)n2)cc1`, for which the inhibition was -0.81%.
As to `CCC(C)Sc1nc(C)nc2c1c(=O)n(C)c(=O)n2C` (stereo unspecified), the inhibition is 2.91%.
On to `O=C(c1ccc(=O)[nH]c1)N(Cc1ccco1)C1(C(=O)NC2CCCCC2)CCCCC1`, for which the inhibition is 2.12%.
For `Cn1c2ccccc2c2c(C(=O)N3CCN(c4ccc(F)cc4)CC3)cn(C3CCCC3)c(=O)c21` the value was 4.51%; for `Cc1ccccc1-c1nc(CS(=O)(=O)CC(=O)N2CCc3ccccc3C2)c(C)o1`, 4.15%.
For `COC(=O)C1C(=O)CC(C)(O)C(C(=O)OC)C1c1ccc2c(c1)OCO2` (stereo unspecified), the inhibition is 1.84%.
With `O=C(O)CCN1C(=O)CC2(CCCCC2)C1=O` the figure was -0.755%.
For the compound `O=C(Cn1c(-c2ccc(Cl)cc2)noc1=O)N1CCN(c2ccccc2F)CC1`, the inhibition was -2.31%.
As to `COc1ccc(C(=O)Nc2ccc3c(c2)OCO3)cc1OC`, the inhibition was 1.18%.
For `Cc1ccc2cc3cc(C(=O)N4CCCCCC4)oc3nc2c1` the value was 3.89%.
With `O=C(NCCSc1ccccc1)c1ccco1`, the inhibition is 5.3%.
Turning to `O=C(COc1ccc(F)cc1)N(CC1=CCS(=O)(=O)C1)c1ccccc1`, the inhibition is -3.79%.
Turning to `CCOC(=O)c1ccc2[nH]c(C)c(CN3CCN(C)CC3)c(=O)c2c1`, the inhibition is 6.62%.
Consider `C=CCC(NCCCO)c1cccc(OC)c1OC` (stereo unspecified), for which the inhibition is 0.355%.
Regarding `Cn1c(=O)c2c(nc(N3CCCCCC3)n2CC(=O)c2ccc(Br)cc2)n(C)c1=O`, the inhibition was 6.96%.
`COC(=O)C1=C(C)NC(=O)NC1/C=C/c1ccccc1` (stereo unspecified): the inhibition was 4.12%.
On to `CCCC(CCC(=O)OC)(C(=O)OCC)c1csc(N)n1` (stereo unspecified), for which the inhibition is 6.54%.
Turning to `C/C(Cl)=C\Cn1c(Nc2cccc(C)c2)nc2c1c(=O)n(C)c(=O)n2C`, the inhibition was 5.3%.
For `CC(C)C(c1nnnn1Cc1ccccc1)N1CCC(C(N)=O)CC1` (stereo unspecified) the value was -1.51%.
For `O=C(NC(c1ccccc1)c1ccccc1)N1CCN(CCO)CC1`, the inhibition is 3.62%.
With `CCOC(=O)CSc1nnc(CNC(=O)c2cccs2)n1-c1cc(OC)ccc1OC`, the inhibition is 0.53%.
Regarding `CCCCN(CC)C(=O)CN(C)S(=O)(=O)c1cccc2nsnc12`, the inhibition is 0.445%.
For `CCn1c(=O)cc(SCC(=O)NCc2ccc3c(c2)OCO3)c2ccccc21` the value was 1.53%; for `N#Cc1cccc(CSc2nnc(CCCO)n2-c2ccccc2)c1`, 22%.
With `COC(=O)Nc1ncc(CN2C(=O)c3ccccc3C2=O)s1` the figure was -2.69%; with `COc1cc2c(cc1NC(=O)CN1CCN(S(=O)(=O)c3ccc(F)cc3)CC1)oc1ccccc12`, 2.98%.
On to `CCCOc1ccc(NC(=O)C2CCCNC2=O)cc1` (stereo unspecified), for which the inhibition was 0.055%.
With `O=C(Cn1cnc2c(cnn2-c2ccccc2)c1=O)NCc1ccccc1`, the inhibition is -0.45%.
Take `CS(=O)(=O)c1ccc2nc(NC(=O)C3C4C=CC(C4)C3C(=O)O)sc2c1` (stereo unspecified): the inhibition is 0.27%.
In the case of `CC(=O)Nc1ccc(S(=O)(=O)Nc2ccc(N3CCOCC3)c(F)c2)cc1`, the inhibition is 1.35%.
Turning to `Cc1ccc(C(=O)Nc2ccc3c(c2)OCO3)cc1S(=O)(=O)N1CCCCC1`, the inhibition was 62.7% (active).
On to `COC(=O)Cn1c(=NC(=O)CSCC(=O)Nc2cc(C)on2)sc2ccccc21`, for which the inhibition was -5.38%.
In the case of `O=c1c2c(nc3n1CCCCC3)sc1c(O)cccc12`, the inhibition is 5.69%.
For the compound `O=C1c2oc3ccc(Br)cc3c(=O)c2C(c2cccc(F)c2)N1CCO` (stereo unspecified), the inhibition was -5.69%.
Take `CCc1ccc(-c2nnn(Cc3nc4ccccc4s3)n2)cc1`: the inhibition was 4.33%.
Regarding `CCC(=O)N1CCc2cc(S(=O)(=O)NC(C(=O)N3CCc4ccccc4C3)C(C)C)ccc21` (stereo unspecified), the inhibition was 15.3%.
`COc1ccc(OC)c(NC(=O)CSc2nc3cccnc3n2C)c1`: the inhibition was -8.48%.
For `COC(=O)[C@H](CCSC)NC(=O)Nc1ccc(OC)cc1` the value was 1.64%.
With `CCCCn1c(CCCNC(=O)CC)nc2ccccc21`, the inhibition is 1.44%.
In the case of `CN(C)/C=C/c1c(C#N)c(=O)ncn1Cc1ccccc1`, the inhibition was 4.44%.
Take `COc1ccc(CCN2CNc3c(c(=O)n(C)c(=O)n3C)C2)cc1OC`: the inhibition is 0.085%.
Take `CSc1ccc(Cl)c(C(=O)OCC(=O)N2CC(C)OC(C)C2)c1` (stereo unspecified): the inhibition is -10.2%.
With `C=CCn1c(SCc2csc(C)n2)nc2scc(-c3ccc(C)o3)c2c1=O` the figure was 5.42%; with `COc1ccc(C(C)=O)cc1COC(=O)Cn1cnc2ccccc2c1=O`, -0.265%; with `Cc1nc2nc[nH]n2c(=O)c1NC(=O)c1cccc(OCC(C)C)c1`, 0.08%.
As for `O=C(CSc1nnnn1-c1ccc2c(c1)CCC2)Nc1ccc2c(c1)OCCO2`, the inhibition was 0.15%.
For `CCOc1cc(-c2nc3cc(C)ccn3c2NCC2CCCO2)ccc1O` (stereo unspecified), the inhibition is -4.66%.
Regarding `CCCNc1ncnc2sc(C)c(C)c12`, the inhibition was 2.56%.
With `O=C(CSc1nnc(-c2ccco2)n1Cc1ccccc1)NC(=O)NCc1ccco1` the figure was -0.985%.
For `Cc1cc(/C=N/n2cnnc2)c(C)n1-c1ccc2ncccc2c1` the value was 0.4%; for `CCNc1nc(SCCOc2ccccc2)nc(N(C)C)n1`, 3.91%.
For `CCCC(=O)N1c2ccccc2NC2=C(C(=O)CCC2)C1c1ccc(F)cc1` (stereo unspecified) the value was 4.79%; for `Cc1nc2ccc(S(=O)(=O)NC(C(=O)N3CCCCCC3)C(C)C)cc2s1` (stereo unspecified), 6.23%.
In the case of `Cc1cccc(NC(=O)C2CCN(S(=O)(=O)c3cccc4cccnc34)CC2)c1`, the inhibition is 4.24%.
As to `COc1ccc(C)c(Cn2c(-c3nonc3N)nc3ccccc32)c1`, the inhibition is 19.5%.
Consider `CC1=C(C(N)=O)C(c2ccc3c(c2)OCO3)n2nc(-c3cccc(C)c3)nc2N1` (stereo unspecified), for which the inhibition was -4.66%.
For `NC(=O)C1CCN(C(=O)c2ccc(C(F)(F)F)cc2)CC1` the value was -1.58%.
For the compound `CN(C(=O)c1ccccn1)c1nnc(-c2ccccn2)s1`, the inhibition was 4.35%.
With `CC1Oc2ccccc2N(Cc2cccnc2)C1=O` (stereo unspecified), the inhibition is 4.41%.
For `O=C(CCS(=O)(=O)c1cccc2nonc12)NCCc1ccccc1Cl` the value was 4.8%.
With `CCCn1c(SCC(=O)N2CCc3ccccc32)nnc1-c1ccncc1` the figure was 5.11%; with `CCCCNC(=O)c1ccccc1NC(=O)c1ccccc1N(C)S(C)(=O)=O`, 7.15%.
Turning to `COc1ccc(CC(=O)c2ccc(O)cc2O)cc1OC`, the inhibition was -2.36%.
`CC1(C)Oc2ccc(C(=O)N3CCOCC3)cc2N(CC(=O)Nc2ccccc2)C1=O`: the inhibition was -0.39%.
As to `COC(=O)c1c(NC(=O)CCN2CCOCC2)sc2c1CCCC2`, the inhibition was 3.41%.
Consider `COc1ccc(OCCCC(=O)Nc2nnc(C3CCCO3)s2)cc1` (stereo unspecified), for which the inhibition was -2.29%.
With `Cc1ccc(Cn2nnc3c(=O)n(CC(=O)N4CCCCC4)cnc32)cc1`, the inhibition was -4.83%.
Consider `O=C(CN1C(=O)NC2(CCCCC2)C1=O)NCCC1=CCCCC1`, for which the inhibition was 4.21%.
As for `Cn1c(=O)cc(SCC(=O)N2CCN(C(=O)c3ccco3)CC2)c2ccccc21`, the inhibition is 2.19%.
Turning to `CCCCn1c(CN2CCN(CCO)CC2)nc2ccccc21`, the inhibition was 2.92%.
On to `CCc1ccccc1NC(=O)CSc1nnc([C@@H](NC(=O)OC(C)(C)C)C(C)C)o1`, for which the inhibition was 5.22%.
Consider `O=c1[nH]nc(CSCc2ccccc2Cl)[nH]1`, for which the inhibition is 4.72%.
Take `Cc1ccc2cccc(S(=O)(=O)N3CCN(c4ccccc4F)CC3)c2n1`: the inhibition is 2.15%.
Take `C=CCOc1ccc(C2/C(=C(\O)c3c(C)[nH]c(C(=O)OC)c3C)C(=O)C(=O)N2CCN(C)C)cc1` (stereo unspecified): the inhibition is -5.12%.
In the case of `COC(C)(C)[C@]12CC(O)(C(C)C)ON1[C@H]1CCCCC1N2O` (stereo partly specified), the inhibition is -3.22%.
With `C=CCNC(=O)c1cc(-c2ccccc2O)on1` the figure was -1.28%.
With `Cc1cc(NC(=O)COC(=O)c2ccc(F)c(S(=O)(=O)N3CCOCC3)c2)no1`, the inhibition was 5.21%.
Regarding `CCC1Oc2ccc(Cl)cc2N(CC(=O)O)C1=O` (stereo unspecified), the inhibition is 4.82%.
Consider `CC(=O)c1c(N2CCOCC2)nc(=S)n(Cc2ccccc2)c1C`, for which the inhibition was -2.31%.
On to `Cc1cccc(OCc2nnc(SCn3nnc4ccccc4c3=O)o2)c1`, for which the inhibition was -0.48%.
Take `C=C1c2cc(CC)ccc2NC(=O)N1c1ccc(C)cc1`: the inhibition is 5.66%.
As to `Cc1ccc(S(=O)(=O)N2CCN(C(=O)CCC(=O)NC3CCCc4ccccc43)CC2)cc1` (stereo unspecified), the inhibition is 1.64%.
Turning to `O=C(NCc1ccccn1)c1c(O)c2c([nH]c1=O)CCCC2`, the inhibition was 4.33%.
Consider `Cc1ccc(C(=O)CSc2nnc(Cn3nnc4ccccc43)n2C)cc1`, for which the inhibition was -0.39%.
With `CCCS(=O)(=O)N1CCCC(C(=O)NCCN2CCCCC2C)C1` (stereo unspecified), the inhibition was 3.97%.
`CCOc1ccc(NC(=O)CCS(=O)(=O)c2cccc3nsnc23)cc1`: the inhibition is 1.87%.
For `CCOC(=O)c1cc2occc2n1CC(=O)N1CCN(C(=O)c2ccco2)CC1`, the inhibition was 0.785%.
Regarding `CC1=NCCN1S(=O)(=O)c1ccc(Br)c(C)c1`, the inhibition was -3%.
With `N#Cc1cccc(NC(=O)CCC2CCCC2)c1` the figure was 0.985%; with `CC(c1nnc(SCC(=O)Nc2sccc2C#N)n1-c1ccc(Cl)cc1)N(C)C` (stereo unspecified), 5.86%.
With `COc1cc(=O)[nH]c(=O)n1C(=O)Cc1ccccc1`, the inhibition was 3.21%.
For the compound `Cc1ccc(C2c3c(oc4ccc(C)cc4c3=O)C(=O)N2CCCN2CCOCC2)cc1` (stereo unspecified), the inhibition is 3.25%.
As to `COC(=O)c1cc(C(=O)CSc2nc(C)cc(C)n2)ccc1O`, the inhibition is 1.56%.
Take `Cc1ccc2nc(NCCCNC(=O)c3cnccn3)c(C#N)cc2c1`: the inhibition is 1.1%.

A word on the inhibition: it is the relative decrease from the control value, in per cent.
